Screening results as filed in PubChem.
CHO-K1 Ca ag: M1 agonist counterscreen hit in parental CHO-K1 cells; Fluo-8 calcium fluorescence; scaled to maximal ATP response, vehicle zero; activation, % at 3 µM; hit rate 0.48% among 360,000; in the data active = activation above about 15%;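 note: untransfected CHO-K1 host cells lacking M1 receptor as counterscreen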
M1 PAM parental: M1 PAM counterscreen hit in parental CHO-K1 cells; hit rate 0.02% among 360,000; activation, % at 3 µM; ATP EC20, Fluo-8 calcium fluorescence; 0% at ATP EC20, 100% at ATP max;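 active = activation above the run cutoff, the mean activation of all test compounds plus 3 SD, cut at about 40% in these data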;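 note: peak over basal fluorescence ratio in a 140 s read after ATP addition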
M1 ag: activates human CHRM1 receptor | P11229 | CHO-K1 hM1, Fluo-8 calcium fluorescence, agonist mode; 0% DMSO, 100% acetylcholine EC100 | activation, % at 3 µM | hit rate 0.33% among 360,000;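 active = activation above the run's mean compound activation plus 3 SD, cut at about 16% in these data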;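 note: peak over basal fluorescence ratio within a 140 s kinetic read after compound addition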
Target sequence (P11229 whole entry, looked up): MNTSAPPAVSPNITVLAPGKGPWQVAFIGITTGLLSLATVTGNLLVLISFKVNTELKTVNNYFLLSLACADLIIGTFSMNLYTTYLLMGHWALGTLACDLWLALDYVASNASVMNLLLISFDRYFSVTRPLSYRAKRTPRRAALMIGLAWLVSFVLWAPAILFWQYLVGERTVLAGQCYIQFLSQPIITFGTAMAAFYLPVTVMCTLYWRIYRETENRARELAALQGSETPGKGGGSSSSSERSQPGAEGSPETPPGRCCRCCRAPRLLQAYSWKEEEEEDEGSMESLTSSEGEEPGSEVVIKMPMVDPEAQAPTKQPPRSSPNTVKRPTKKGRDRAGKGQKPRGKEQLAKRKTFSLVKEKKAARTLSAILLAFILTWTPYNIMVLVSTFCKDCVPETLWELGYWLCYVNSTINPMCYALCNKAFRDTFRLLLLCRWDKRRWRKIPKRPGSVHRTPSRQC
CHO-K1 Ca antag: M1 antagonist counterscreen hit in parental CHO-K1 cells | ATP-induced calcium, Fluo-8 fluorescence | inhibition, % at 3 µM | hit rate 0.6% among 360,000;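 active = inhibition above a per-plate cutoff, the plate's mean sample inhibition plus 3 SD, cut at about 24% in these data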;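 note: 0% = DMSO plus EC80 ATP and 100% = DMSO alone without ATP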
CHRM1 PAM: positive allosteric modulators of human M1 muscarinic receptor; AID 588819; CHO-K1 hM1, Fluo-8 calcium fluorescence, ACh EC20; 0% = ACh EC20, 100% = maximal ACh; hit rate 0.088% among 360,000; P11229; activation, % at 3 µM; in the data active = activation above about 19%, passing the limit was not always enough
CHRM1 antagonist: blocks human M1 muscarinic receptor; P11229; CHO-K1 hM1, Fluo-8 calcium fluorescence, ACh EC80 antagonist; inhibition, % at 3 µM; hit rate 1.3% among 360,000; AID 588852;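 active = percent inhibition above its own plate's cutoff, namely the mean of that plate's compound wells plus 3 SD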;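 note: peak over basal fluorescence ratio during 140 s after agonist addition; 0% = ACh EC80 plus DMSO and 100% = DMSO alone without agonist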
Starred values were filed as active, the others as inactive; . = not tested or not shown. Compounds with a hit are over-represented: about 2.4% of the library has one in this group of screens.

SMILES	CHO-K1 Ca ag	M1 PAM parental	M1 ag	CHO-K1 Ca antag	CHRM1 PAM	CHRM1 antagonist
CCCC(CCC)C(=O)OC1C[C@H]2CC[C@@H](C1)[N+]2(C)C (stereo not given in full)	0	6	-7	-1	-26	98*
Cc1cccc2cc(-c3ccccc3)c(-c3ccccc3)c[n+]12	0	12	-9	-6	-23	52*
C=CCn1c(SC(C)C#N)nc2sc(CC)cc2c1=O (stereo not given)	12	22	-6	-19	6	-5
S=C1N(c2ccccc2)C(c2ccc(Cl)cc2)N2CCCN12 (stereo not given)	0	7	-7	-3	-21	96*
CC(=O)Nc1nc(SCC(=O)Nc2nnc(C)s2)[nH]c(=O)c1NC(=O)c1cccs1	1	21	-7	-6	9	-5
COc1ccc(/C=C(\NC(=O)c2ccc(C)cc2)C(=O)NCCCN2CCOCC2)cc1OC	0	1	-3	-11	2	2
COc1cc2c(cc1OC)C(c1ccc([N+](=O)[O-])cc1)N(C(C)=O)CC2 (stereo not given)	16*	16	4	-3	0	-3
COC(=O)c1ccc(/C=C(\C#N)c2nc3ccccc3s2)cc1	1	9	2	6	1	8
COc1ccc(/C=C/C2=CC(C)(C)NC(=S)N2)cc1OC	0	-15	2	26*	12	6
CC1(C)CC(=O)C=C(CN2C(=O)c3ccccc3C2=O)C1=O	0	-15	-3	3	-1	9
CCC(C)[C@H](NC(=O)OC(C)(C)C)C(=O)NCC1CCC(C(=O)N[C@@H](Cc2ccccc2)C(=O)O)CC1 (stereo not given in full)	0	-25	1	14	4	0
O=C(COc1ccccc1)N1c2ccccc2Sc2ccccc21	2	22	-9	-12	-16	15
CC(C)C[C@@H]1CN(CCCC[C@H]2CNC(=O)C(=O)N2CCC2CCCCC2)C(=O)C(=O)N1CCc1ccc(O)cc1	0	14	.	-14	.	.
CC1CN(c2nc3c(c(=O)n(C)c(=O)n3C)n2Cc2c(F)cccc2Cl)CC(C)O1 (stereo not given)	0	18	18*	-1	7	-8
Cc1cccc(NC(=S)N2CCN(Cc3ccccc3)CC2)c1C	14	15	23*	9	-1	3
O=[N+]([O-])c1ccc(CSc2nc3ccccc3o2)cc1	-1	-8	-3	11	5	-13
CCOc1ccc(CN2CCCC(N3CCN(c4ccc(OC)cc4)CC3)C2)cc1 (stereo not given)	0	-23	-9	13	-19	35*
COc1ccc(C2=NOC3(CC(=O)N(c4ccc5ccccc5c4)C3=O)C2)c(OC)c1 (stereo not given)	1	33	-3	-14	7	-8
O=C(N/N=C/c1cccnc1)/C(=C\c1cccs1)NC(=O)c1ccccc1	19*	17	-3	-1	-1	5
COc1ccc(-n2nc([N+](=O)[O-])c(=NC3CCN(Cc4ccccc4)CC3)n2O)cc1	1	20	-10	-12	-23	25*
CN(CC(=O)Nc1ccc(F)c(F)c1F)C(=O)C1(c2ccccc2)CC1	2	7	-2	24*	3	-8
Cc1ccc(CN2CCN(Cc3ccc(-n4cccn4)cc3)CC2CCO)cc1 (stereo not given)	0	7	-14	-5	9	-15
COc1ccc(NC(=O)NC(C)c2ccccc2)cc1 (stereo not given)	1	9	-5	-7	8	-9
O=C(CCn1c(=O)c2cccn2c2ccccc21)Nc1ccc(F)cc1	6	-14	-7	-15	-15	8
Cc1cc(C(=O)CSc2nc(N)cc(=O)[nH]2)c(C)n1CC1CCCO1 (stereo not given)	0	5	-6	-5	7	-10
Cc1c(NC(=O)c2cc(C(C)C)on2)c(=O)n(-c2ccccc2)n1C	0	-9	-9	7	-20	36*
COc1c(Cl)cnn(-c2ccc(Cl)c(Cl)c2)c1=O	17*	26	-13	-6	15	-7
CCCCNc1c(-c2ccc(OC)c(SC3CCCCC3)c2)nc2ccc(C)cn12	8	-18	1	33*	-16	49*
COc1ccc(N2C(=O)CCC(C(=O)O)C2c2ccc(OC)c(OC)c2)cc1 (stereo not given)	0	13	-5	-5	5	3
CCCCNC(=S)Nc1ccc([N+](=O)[O-])cc1	13	-16	1	34*	-16	27*
